An excerpt weighted towards active compounds, which were near 2.2% of everything screened.
GC-A act = GC-A (human) enzyme activation; P16066; HEK293 GC-A cells, cGMP TR-FRET, EC30 ANP; 0% at EC30 ANP, 100% saturating ANP; activation, % at 10 µM; 370,000 compounds, 0.14% hits; in the data active = activation above about 40%
PLCb3 inh = inhibitors of human phospholipase C beta3. Q01970. Purified PLC-beta3, fluorogenic substrate, fluorescence. inhibition, % at 12.2 µM. 370,000 compounds, 0.18% hits
Target sequence (Q01970 whole entry, looked up): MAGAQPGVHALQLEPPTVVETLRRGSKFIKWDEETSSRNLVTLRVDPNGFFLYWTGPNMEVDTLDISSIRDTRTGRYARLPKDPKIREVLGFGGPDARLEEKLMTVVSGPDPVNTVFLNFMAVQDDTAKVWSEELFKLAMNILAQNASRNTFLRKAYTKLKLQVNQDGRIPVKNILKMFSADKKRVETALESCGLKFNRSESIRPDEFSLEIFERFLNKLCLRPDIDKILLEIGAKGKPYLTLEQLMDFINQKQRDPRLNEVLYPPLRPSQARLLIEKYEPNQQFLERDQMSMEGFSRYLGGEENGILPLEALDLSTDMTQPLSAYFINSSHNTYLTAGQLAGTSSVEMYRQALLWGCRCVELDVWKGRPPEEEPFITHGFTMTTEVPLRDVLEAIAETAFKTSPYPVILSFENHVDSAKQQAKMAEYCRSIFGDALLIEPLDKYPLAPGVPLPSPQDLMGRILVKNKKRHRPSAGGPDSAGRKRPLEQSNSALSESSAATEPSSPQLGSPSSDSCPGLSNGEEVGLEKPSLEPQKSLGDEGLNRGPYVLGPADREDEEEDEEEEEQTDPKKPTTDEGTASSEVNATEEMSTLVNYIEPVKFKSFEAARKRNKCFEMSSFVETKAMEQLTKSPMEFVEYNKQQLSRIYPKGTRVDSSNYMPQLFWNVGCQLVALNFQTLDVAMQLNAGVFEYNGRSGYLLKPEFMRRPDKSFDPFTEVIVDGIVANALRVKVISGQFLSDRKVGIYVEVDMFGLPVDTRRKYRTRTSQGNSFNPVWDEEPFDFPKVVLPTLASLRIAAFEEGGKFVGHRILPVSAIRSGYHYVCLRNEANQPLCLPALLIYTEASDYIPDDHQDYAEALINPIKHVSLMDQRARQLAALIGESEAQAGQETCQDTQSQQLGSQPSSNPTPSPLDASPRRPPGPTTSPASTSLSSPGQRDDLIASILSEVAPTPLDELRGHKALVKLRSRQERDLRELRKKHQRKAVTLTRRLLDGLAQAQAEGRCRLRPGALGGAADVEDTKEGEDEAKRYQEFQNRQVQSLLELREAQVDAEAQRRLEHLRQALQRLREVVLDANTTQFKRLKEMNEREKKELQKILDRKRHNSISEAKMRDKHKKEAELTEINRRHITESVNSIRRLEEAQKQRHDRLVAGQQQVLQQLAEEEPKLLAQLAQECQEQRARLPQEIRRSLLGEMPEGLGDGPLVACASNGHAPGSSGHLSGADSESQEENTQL
PLCg1 inh = inhibitors of human phospholipase C gamma1; AID 720700; inhibition, % at 12.2 µM; 370,000 compounds, 0.84% hits; P19174; purified PLC-gamma1, fluorogenic substrate, fluorescence; in the data active = inhibition above about 9.5%
GC-B act = GC-B (human) receptor activation; HEK293-GC-B cells, CNP EC30, cGMP TR-FRET; 0% at EC30 CNP, 100% saturating CNP; AID 1920062; P20594; activation, % at 10 µM; 370,000 compounds, 0.11% hits;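 active = activation at 10 µM reaching about 35% in either raw or pattern-adjusted values, limit read from the data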
Rce1 inh = blocks yeast Ras-converting enzyme; Q03530; yeast membranes, quenched prenylated peptide cleavage fluorescence; calls only; 290,000 compounds, 0.27% hits; AID 2563;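 active = fall in fluorescence gain of 50% or more versus controls, with final raw signal at or below 3038400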
M18AAP inhibitor = PfM18AAP enzyme inhibition; inhibition, % at 7.35 µM; 290,000 compounds, 1.2% hits; AID 1822; recombinant PfM18AAP, H-Glu-NHMec fluorogenic cleavage;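 active = inhibition above the campaign mean inhibition over all tested compounds plus 3 SD, cut at about 28% in these data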
PLCg1 ctr = counter-screen for PLC-beta3 inhibitors: inhibitors of human PLC-gamma1; shares compounds with PLCg1 inh; purified PLC-gamma1, fluorogenic substrate, fluorescence; inhibition, % at 12.3 µM; 3,300 compounds, 3.1% hits; AID 743258; in the data active = inhibition above about 9.5%
PLCbeta3 conf = human PLC-beta3 inhibition, confirmation | shares compounds with PLCg1 inh | purified PLC-beta3, fluorogenic substrate fluorescence | inhibition, % at 12.3 µM | 3,300 compounds, 1% hits | AID 743261
Hits are given with their value. Rule as the data show it, unless noted: active = inhibition above about 11%; inactive = the rest.

How did CCN(CC)CCN(C(=O)CCOc1ccccc1)c1nc2ccc(F)cc2s1 do in these assays?
GC-A act: inactive; PLCb3 inh: inactive; PLCg1 inh: inactive; GC-B act: inactive; Rce1 inh: inactive; M18AAP inhibitor: inactive

What do the screens show for `Cc1ccc(C(=O)/C=C/c2ccc(-c3ccc(C)cc3)o2)cc1`?
GC-A act: inactive; PLCb3 inh: inactive; PLCg1 inh: inactive; GC-B act: inactive; Rce1 inh: inactive; M18AAP inhibitor: inactive

What do the screens show for `CC(=O)Nc1ccc(C(=O)NCCCOC(C)C)cc1`?
GC-A act: inactive; PLCb3 inh: inactive; PLCg1 inh: inactive; GC-B act: inactive; Rce1 inh: inactive; M18AAP inhibitor: inactive

Results for COc1ccccc1NS(=O)(=O)c1ccc(NN=C2CCCCC2)c([N+](=O)[O-])c1 ?
GC-A act: inactive; PLCb3 inh: inactive; PLCg1 inh: 11; GC-B act: inactive; Rce1 inh: inactive; M18AAP inhibitor: inactive; PLCg1 ctr: inactive; PLCbeta3 conf: inactive

What do the screens show for `CCn1c(SCC(N)=O)nnc1-c1ccc(OC)c(OC)c1`?
GC-A act: inactive; PLCb3 inh: inactive; PLCg1 inh: 13; GC-B act: inactive; Rce1 inh: inactive; M18AAP inhibitor: inactive; PLCg1 ctr: inactive; PLCbeta3 conf: inactive

Results for Cc1c(C(=O)O)sc2ncn(C)c(=O)c12 ?
GC-A act: inactive; PLCb3 inh: inactive; PLCg1 inh: 14; GC-B act: inactive; M18AAP inhibitor: inactive; PLCg1 ctr: inactive; PLCbeta3 conf: inactive

Results for COc1ccc(-c2nn(-c3ccccc3)cc2/C=N/O)cc1OC ?
GC-A act: inactive; PLCb3 inh: inactive; PLCg1 inh: inactive; GC-B act: inactive; Rce1 inh: inactive; M18AAP inhibitor: inactive

Results for Cc1ccc(C(=O)OCc2c(C)noc2C)cc1NC(=O)c1ccco1 ?
GC-A act: inactive; PLCb3 inh: inactive; PLCg1 inh: 11; GC-B act: inactive; Rce1 inh: inactive; M18AAP inhibitor: inactive; PLCg1 ctr: inactive; PLCbeta3 conf: inactive

What do the screens show for `O=[N+]([O-])c1cc(C(F)(F)F)ccc1NCCCCNS(=O)(=O)c1ccc(Cl)cc1`?
GC-A act: inactive; PLCb3 inh: 11; PLCg1 inh: inactive; GC-B act: inactive; Rce1 inh: inactive; M18AAP inhibitor: inactive; PLCg1 ctr: inactive; PLCbeta3 conf: inactive

What do the screens show for `C=CCN1C(=O)[C@@H](CC(=O)N2CCCC2)[C@]2(C(=O)OCC)CCCCC/C=C/12`?
GC-A act: inactive; PLCb3 inh: inactive; PLCg1 inh: inactive; GC-B act: inactive

Results for Cc1cccc(Cn2cc(CN3CC(N4CCN(CCOC(=O)c5cc6ccccc6o5)CC4)CS3(=O)=O)nn2)c1 (stereo not drawn) ?
GC-A act: inactive; PLCb3 inh: inactive; PLCg1 inh: inactive; GC-B act: inactive

Results for CSc1ccn(CCC(=O)O)c(=O)n1 ?
GC-A act: inactive; PLCb3 inh: inactive; PLCg1 inh: inactive; GC-B act: inactive; Rce1 inh: inactive; M18AAP inhibitor: inactive

Results for O=C(O)c1ccc(NC2=C/C(=N/S(=O)(=O)c3cccs3)c3ccccc3C2=O)cc1 ?
GC-A act: inactive; PLCb3 inh: inactive; PLCg1 inh: inactive; GC-B act: inactive

What do the screens show for `CN(Cc1ccccc1)C(=O)c1cccc(NC(=O)Cc2ccc(NC(=O)C3CCCN(C(=O)c4ccccc4)C3)cc2)c1` (stereo not drawn)?
GC-A act: inactive; PLCb3 inh: inactive; PLCg1 inh: 12; GC-B act: inactive; PLCg1 ctr: inactive; PLCbeta3 conf: inactive

Results for Cc1ccc2c(=O)[nH]c(Nc3nc(C)cc(-c4ccccc4)n3)nc2c1 ?
GC-A act: inactive; PLCb3 inh: inactive; PLCg1 inh: 11; GC-B act: inactive; Rce1 inh: inactive; M18AAP inhibitor: inactive; PLCg1 ctr: inactive; PLCbeta3 conf: inactive

Results for COC[C@H]1CCCN1c1ccc2c(c1)O[C@@H](COCc1ccccc1)CN([C@H](C)c1ccccc1)S2(=O)=O ?
GC-A act: inactive; PLCb3 inh: inactive; PLCg1 inh: 10; GC-B act: inactive; PLCg1 ctr: inactive; PLCbeta3 conf: inactive

Screening results as filed in PubChem BioAssay.
